Experimental data as given in the supplement of paper PMC6555819.

Tests used:
Assay in all cases: PBM binding z-score (relative to random genomic background probes); higher = stronger binding; sequences stand for … in GC…GCGATTGACAGCGTAGAATGAAGG
[1] = test system: FXR:RXRa (NR concentration 270 nM, RXRa partner concentration 90 nM)
Summary of the method: (§1)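 Random background probes are the reference for binding z-scores. These scores derive from regression-normalized fluorescence on custom Agilent 4×180K protein-binding microarrays incubated 1 h with ligand-free nuclear receptor dimers. Binding was detected with antibodies against each partner (one per run).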

[2] = test system: LXRa:RXRa (NR concentration 270 nM, RXRa partner concentration 90 nM)
Summary of the method: as §1

[3] = test system: LXRa homodimer (NR concentration 270 nM)
Summary of the method: as §1

[4] = test system: LXRb:RXRa (NR concentration 270 nM, RXRa partner concentration 90 nM)
Summary of the method: as §1

[5] = test system: PPARa:RXRa (NR concentration 270 nM, RXRa partner concentration 90 nM)
Summary of the method: as §1

[6] = test system: PPARg:RXRa (NR concentration 180 nM, RXRa partner concentration 90 nM)
Summary of the method: as §1

[7] = test system: PPARg:RXRa 270nM:90nM, anti-RXR (NR concentration 270 nM, RXRa partner concentration 90 nM)
Summary of the method: as §1

[8] = test system: PPARg:RXRa 30nM:10nM, anti-RXR (NR concentration 30 nM, RXRa partner concentration 10 nM)
Summary of the method: as §1

[9] = test system: PPARg:RXRa 90nM:30nM, anti-RXR (NR concentration 90 nM, RXRa partner concentration 30 nM)
Summary of the method: as §1

[10] = test system: PPARg:RXRa DBDmut IVT, anti-RXR (DBD mutation: RXRa K156A/R161A, NR concentration 270 nM, RXRa partner concentration 90 nM)
Summary of the method: as §1

[11] = test system: PPARg:RXRa IVT, anti-PPARg (NR concentration 270 nM, RXRa partner concentration 90 nM)
Summary of the method: as §1

[12] = test system: PPARg homodimer (NR concentration 180 nM)
Summary of the method: as §1

[13] = test system: PXR:RXRa (NR concentration 270 nM, RXRa partner concentration 90 nM)
Summary of the method: as §1

[14] = test system: PXR homodimer (NR concentration 270 nM)
Summary of the method: as §1

[15] = test system: RARa:RXR (NR concentration 270 nM, RXRa partner concentration 90 nM)
Summary of the method: as §1

[16] = test system: RARa homodimer (NR concentration 270 nM)
Summary of the method: as §1

[17] = test system: RARb:RXRa (NR concentration 270 nM, RXRa partner concentration 90 nM)
Summary of the method: as §1

Sequence	PBM binding z-score [1]	PBM binding z-score [2]	PBM binding z-score [3]	PBM binding z-score [4]	PBM binding z-score [5]	PBM binding z-score [6]	PBM binding z-score [7]	PBM binding z-score [8]	PBM binding z-score [9]	PBM binding z-score [10]	PBM binding z-score [11]	PBM binding z-score [12]	PBM binding z-score [13]	PBM binding z-score [14]	PBM binding z-score [15]	PBM binding z-score [16]	PBM binding z-score [17]
CCGAGTAGGTTACGAGGGGGCATTCCGTGCGAAT	2.81	7.17	1.62	6.21	3.36	1.77	2.96	0.628	1.69	4.52	4.42	1.68	4.37	0.912	2.94	0.747	2
CCGAGTAGATTACGAGGGGGCATTCAGTGCGAAT	0.841	2.24	0.791	3.36	1.75	0.167	0.849	0.0804	0.742	0.434	0.871	0.638	2.73	3.64	1.79	-0.0773	0.973
CCGAGTAGGTTACGAGGGGACATTCAGTGCGAAT	1.08	5.68	0.00926	3.05	1.68	2.07	2.15	0.304	1.13	4.84	4.14	1.04	2.82	2.23	0.995	0.101	1.42
CCGAGTAGGTTACGAGGGGGCATTGAGTGCGAAT	2.26	7.11	1.25	6.12	3.55	2.61	3.24	1.03	2.58	4.78	4.42	1.95	5.05	8.74	2.91	0.485	2.02
TCGAGTAGGTTACGGGGGCAGTCAGGGATGAAGA	2.28	2.27	0.393	4.55	3.63	4.99	5.02	2.93	4.41	5	5.6	2.04	2.33	1.2	2.43	0.156	2.36
CCGAGTTGGTTACGAGGGGGCATTCAGTGCGAAT	1.35	3.69	1.21	4.27	2.31	-0.0841	0.784	-0.706	0.481	0.938	1.51	1.98	3.41	7.65	2.14	0.677	1.31
CCGAGTAGGTTACGACGGGGCATTCAGTGCGAAT	-0.0135	5.81	-0.31	3.38	1.36	0.995	1.17	-0.329	0.19	3.85	3.21	0.811	1.68	0.127	1.17	-0.209	1.23
TCGAGTAGATTACGGGGGCATTCAGGGATGAAGA	1.41	1.87	0.702	4.05	2.53	1.06	2.64	2.04	2.12	2.06	2.81	0.745	2.52	1.38	2.08	0.218	1.37
TCGAGTAGGTTACGGGGGTATTCAGGGATGAAGA	1.78	2.4	0.457	4.07	3.45	4.49	4.53	2.64	3.61	4.5	5.38	1.51	2.09	0.83	2.49	0.925	2.07
CTAGGTAGGTTAAGGGGGTCATTCAGTTTGAAAG	4.79	4.89	2.54	6.08	5.56	6.17	6.57	3.72	5.95	5.01	5.61	2.95	5.85	11.1	5.43	1.74	3.26
TCGAGAAGGTTACGGGGGCATTCAGGGATGAAGA	4.57	4.21	0.687	5.72	5.32	6.1	5.94	4.28	5.29	3.48	4.73	1.82	3.71	1.24	3.78	0.65	3.65
CCGAGTAGGTTACGAGAGGGCATTCAGTGCGAAT	1.04	7.41	2.68	5.96	2.19	1.48	1.64	-0.24	0.958	4.61	3.37	2.29	5.07	6.97	2.08	-0.345	1.66
TCGAGTAGGTTACGGTGGCATTCAGGGATGAAGA	0.0909	0.257	-0.578	0.0794	1.81	1.73	2.29	1.44	1.9	3.28	3.56	0.177	-0.0566	-0.975	0.611	-0.958	0.864
CTATGTAGGTTAAGGGGGTCCTTCAGTTTGAAAG	1.09	1.76	0.414	3.75	4.29	6.59	6.57	4.47	6.41	7.26	6.7	1.58	2.33	1.68	1.92	0.652	1.67
CCGAGTAGGATACGAGGGGGCATTCAGTGCGAAT	0.863	1.35	0.542	3.08	1.75	0.323	1.47	0.0307	1.08	0.37	0.975	0.513	2.31	3.26	1.78	-0.298	0.887
TCGAGTAGGATACGGGGGCATTCAGGGATGAAGA	1.26	1.43	0.346	3.58	2.35	1.24	2.72	2.22	2.53	1.6	3.19	0.663	2.12	0.916	2.17	0.237	1.25
CCGAGTAGGTTACGAGGGGGCATTAAGTGCGAAT	2.79	6.98	1.2	6.3	3.38	2.04	3.06	0.817	2.16	4.89	4.4	2.11	4.77	7.4	2.72	0.983	2.15
TCGAGTAGGTAACGGGGGCATTCAGGGATGAAGA	1.53	1.83	0.159	4.16	3.41	4.6	4.51	2.68	3.8	4.46	5.38	1.54	2.44	1.58	2.48	0.232	1.74
CCGAGTCGGTTACGAGGGGGCATTCAGTGCGAAT	0.716	4.66	1.26	4.05	1.74	-0.00257	0.709	-0.212	0.329	0.193	0.806	0.506	2.86	5.49	1.77	0.0912	1.12
CTATGTAGGTTAAGGGGGTAATTCAGTTTGAAAG	1.45	2.81	0.813	4.23	4.84	7.58	6.9	5.33	6.78	7.52	7.27	2.67	2.99	1.83	2.31	1.28	2.32
CCGAGTAGGTGACGAGGGGGCATTCAGTGCGAAT	1.24	3.03	0.595	4.26	3.3	2.94	3.3	0.701	2.23	5.58	5.86	1.39	4.21	5.4	2.76	0.823	1.75
CTATGTAGGTTAAGGTGGTCATTCAGTTTGAAAG	1.04	1.15	0.413	1.09	3.64	5.35	4.98	2.07	4.28	7.1	7	1.36	0.913	0.758	0.941	0.483	1.53
CTATGTAGGTTAAGCGGGTCATTCAGTTTGAAAG	2.56	2.59	0.655	2.56	4.84	5.97	5.57	2.6	4.53	7.52	7.09	2.08	3.8	8.04	3.31	0.415	2.16
CCGAGTAGGTTACGAGGGGGCATTCGGTGCGAAT	1.7	7.08	1.42	6.21	3.53	2.41	3.16	0.729	2.56	3.74	4.36	1.85	4.83	4.05	2.98	0.224	2.22
CTATGTAGGTTAAGGGGGTCATTAAGTTTGAAAG	4.76	4.56	2.21	5.86	6	8.78	7.7	5.93	8.13	7.49	7.73	3.7	5.89	12.5	5.37	1.68	3.58
CTATGTAGATTAAGGGGGTCATTCAGTTTGAAAG	4.51	4.72	3.33	6.12	5.52	4.29	5.06	2.72	4.53	3.6	4.97	4.49	5.56	10.4	5.56	3.01	3.42
TCGAGGAGGTTACGGGGGCATTCAGGGATGAAGA	5	3.99	0.868	5.71	5.33	6.77	5.92	4.08	5.24	3.43	5.82	2.53	4.07	2.7	4.4	0.971	3.42
CCGAGTAGGTTACGAGGGGGCATACAGTGCGAAT	2.06	6.92	1.29	6.04	3.52	2.73	3.69	1.1	2.54	4.86	4.23	2.45	4.27	2.55	3.03	1.01	2.15
